# High-throughput results: PubChem, several laboratories
# Only some compounds are listed: those with a hit (about 1.6% of all), similar ones and a draw of the others.
# STAT1 blocker: inhibitors of IFN-gamma induced STAT1 signaling | NIH 3T3 STAT1-luciferase reporter, luminescence | inhibition, % at 5.5 µM | 200,000 compounds, 0.35% hits | AID 920;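 active means inhibition above a set limit, the mean inhibition across all tested compounds plus 3 SD, cut at about 34% in these data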;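 further: 0% = IFN-gamma with DMSO and 100% = IFN-gamma with 300 µM nifuroxazide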
# STAT3 inh: reduces IL-6 driven STAT3 reporter signal; inhibition, % at 5.5 µM; 190,000 compounds, 0.89% hits; U3A cells, IL-6 STAT3-luciferase reporter, luminescence; host cell line lacks STAT1; AID 862;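 active means inhibition above the mean inhibition across all screened compounds plus 3 SD, cut at about 44% in these data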;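 further: 0% = DMSO only wells and 100% = 100 µM nifuroxazide control wells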
# PPC-1+TRAIL kill: compounds killing PPC-1 cancer cells with TRAIL present (potentiator screen, no TRAIL-free arm) | 220,000 compounds, 0.41% hits | cell killing (% activity), % at 4 µM or 5 µM | PPC-1 cells + TRAIL, ATPLite viability luminescence;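 active means cell killing above 50% in the first pass at 4 µM, then a duplicate retest at 5 µM averaging 50% or more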;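 further: plate controls were cells with TRAIL plus DMSO for no effect and medium-only wells lacking cells for full effect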
# C8 TRAIL sens: caspase-8 TRAIL sensitization | NB7+C8 cells + TRAIL, ATPlite viability luminescence | inhibition (viability loss, TRAIL sensitization), % at 10 µM | 360,000 compounds, 1% hits | AID 624354;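 active means compounds causing at least 50% loss of cell viability in the single-dose screen, relative to plate controls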
# Platelet DG rel: platelet dense granule release activity; inhibition, %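 (compounds screened at 7.5 µM in platelet-rich plasma)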; human platelet-rich plasma, SFLLRN dense granule ATP release, luminescence; 300,000 compounds, 0.22% hits;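 active means mean replicate score, as percent of positive control, at or above 50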
# Numbers without * were called inactive; . = no result shown.
SMILES,STAT1 blocker,STAT3 inh,PPC-1+TRAIL kill,C8 TRAIL sens,Platelet DG rel
COc1cccc2cc(-c3nc4ccccc4[nH]3)c(=O)oc12,.,.,.,54*,-7
CCOC(=O)c1c(C)nc2c3ccccc3ccn12,-57,-12,25,50*,0
O=C(COc1ccccc1)NNc1nc2c(F)cc(F)cc2s1,3,-14,9,-12,6
CCOC(=O)c1sc(N(Cc2ccccc2)C(=O)COC(=O)c2ccccc2O)nc1C,-7,18,16,-1,-5
Cc1ccccc1OCC(=O)Nc1ccc2[nH]ncc2c1,.,.,.,0,3
N/C(=N\OC(=O)c1cccs1)C1(c2ccc(Cl)cc2Cl)CC1,.,.,15,-1,-4
NC(c1csc(Nc2nccc(C(F)(F)F)n2)n1)C1CCCCC1 (centres undefined),.,.,.,21,.
CCc1nc(N2CCN(C(=O)CCl)CC2)c2c3c(sc2n1)CC(C)CC3 (centres undefined),.,.,.,87*,9
C=Cc1ccc(Cn2c(C)c(C(=O)NCc3ccc(Cl)c(Cl)c3)sc2=O)cc1,.,.,.,54*,.
Cn1c2ccccc2c(=O)c2ccc(C#CC3(O)CCCCC3)cc21,.,.,.,86*,0
CCCOC(=O)c1ccc(-c2ccc(C=O)o2)cc1,-70,-16,50*,9,-8
O=C1/C(=C\c2cccc(O)c2O)SC(=S)N1Cc1ccccc1,.,.,.,52*,-4
CNc1ncc(C(=O)c2ccc(F)cc2)s1,-29,-10,17,0,-5
O=c1[nH]c(=S)[nH]c2c1C(c1ccc(Cl)c(Cl)c1)OC(CCc1ccccc1)C2 (centres undefined),.,.,.,59*,.
Cc1cc(C(F)(F)F)c(C#N)c(SCC(=O)Nc2nc3ccccc3s2)n1,-60,-21,11,44,6
Cc1ccc(-n2c(C)cc(C(=O)COC(=O)c3ccc[nH]c3=O)c2C)cc1,-28,-3,49,61*,9
O=C1/C(=N\S(=O)(=O)c2cccs2)C([n+]2ccc(CCCc3ccccc3)cc2)=C([O-])c2ccccc21,.,.,17,3,13
O=[N+]([O-])/C=C/c1c(OCc2ccccc2)ccc2ccccc12,-7,12,-17,60*,11
CC1(Cc2ccc(Cl)cc2)C(=O)Nc2ccc(S(=O)(=O)NC3CCCCC3)cc21 (centres undefined),.,.,.,7,.
CCc1ccc2oc(-c3cc(N)ccc3O)nc2c1,23,24,15,65*,26
c1ccc(-c2cn3nc4c(nc3n2)CCCC4)cc1,53*,87*,7,36,39
COc1ccccc1C(=O)Nc1nc2ccccc2s1,.,.,.,91*,73*
C#CCOCCOCCOCCNc1nc(N2CCN(C(=O)CCCCCCCCCCNC(=O)Cn3cc(C[C@@H](C)O)nn3)CC2)nc(N2CCN(C(=O)CCCCCCCCCCNC(=O)[C@H](CCCCN)n3cc(C[C@@H](C)CC)nn3)CC2)n1,.,.,.,86*,.
CCCCCCCCCCn1ccc(=N)cc1,.,.,47,55*,-1
CSCCC(C(=O)Nc1c(C)cccc1C)n1c(-c2cc(C)cs2)nc2ccccc21 (centres undefined),.,.,.,10,.
SMILES,STAT1 blocker,STAT3 inh,PPC-1+TRAIL kill,C8 TRAIL sens,Platelet DG rel
Cc1cc(C)cc(Oc2nc3ccccn3c(=O)c2/C=C(\C#N)C(=O)NC2CCS(=O)(=O)C2)c1 (centres undefined),.,.,6,2,15
CCOc1ccc(S(=O)(=O)NCCC(=O)N2CCCN(C)CC2)cc1,.,.,.,-8,51*
C=C1CC(COc2ccc3c(C)c(Cl)c(=O)oc3c2)(c2ccccc2)OC1=O (centres undefined),.,.,.,90*,.
Cc1cccc(Cn2ncc(Cl)c(Cl)c2=O)c1,16,26,10,54*,12
N/C(=N\OC(=O)c1ccc(Cl)cc1Cl)c1cccnc1,-33,19,47,61*,9
O=C(NCc1ccccc1)c1cc(C2COCCN2C(=O)C2CC2)on1 (centres undefined),.,.,.,-3,.
CC1(C(=O)NS(=O)(=O)c2cccc(F)c2)CCN1C(=O)CC1CCCC1 (centres undefined),.,.,.,0,.
COc1ccc2oc(C(=O)Nc3nc(C)cs3)c(C)c2c1,.,.,.,60*,.
COc1ccc2nc(N3C(=O)CNC3=S)sc2c1,.,.,35,50*,3
COC(=O)c1ccc(-c2ccc(/C=N/N3C(=O)C4C5C=CC(C6CC56)C4C3=O)o2)cc1 (centres undefined),-42,-4,55*,11,-3
CC1CCN(S(=O)(=O)c2ccc([N+](=O)[O-])cc2)CC1,.,.,.,8,0
Cc1ccc2c(c1)C(=NC1CCCCC1)c1cc3ccccc3nc1-2,-102,-20,14,64*,-11
Cc1ccc(S(=O)(=O)N2CCOCC2)cc1C(=O)NCCN1C(=O)S/C(=C\c2ccccc2Cl)C1=O,8,0,22,-2,-6
CC1(C(=O)Nc2ccc3ccccc3c2)CCC(=O)N1CCc1c[nH]c2ccccc12 (centres undefined),.,.,.,-4,.
Cc1ccccc1Cn1nnc2c1C(=O)c1ccccc1C2=O,-3,6,.,52*,-1
COc1ccc(-c2cc3c(=O)n(CC(=O)N4CCN(C)CC4)ncn3n2)cc1,.,.,.,59*,0
Cc1sc2nc(CN3CCOCC3)nc(N3CCN(S(=O)(=O)c4ccccc4)CC3)c2c1C,.,.,.,6,.
CCCn1c(O)c(/C=C2\C=NN=C2c2ccccc2)sc1=S,-9,14,-1,76*,1
CCC/C=N/Nc1nnc(Cc2ccc(OC)c(OC)c2)c(=O)[nH]1,.,.,.,-2,-1
COc1cc2c(cc1OC)-c1nnc(C)n1C(C)(C)C2,-8,1,66*,-11,-5
CCCCC[C@@H](C)N1C[C@H](COCc2ccccc2)Oc2cc(N3CC[C@@H](N(C)C)C3)ccc2S1(=O)=O,.,.,.,77*,.
Cc1ccc(-c2cc3ccccc3nc2N2CCCC2)cc1,3,-8,4,-12,-1
Cc1cccc(/N=C/c2sc3ccccc3c2O)n1,.,.,-1,25,51*
CCCCn1nnnc1C(c1ccccc1)N1CCN(c2cc(C)ccc2C)CC1 (centres undefined),.,.,.,14,.
Cc1ccc(/C(N)=N/OC(=O)c2cccc(F)c2)cc1,-40,-34,28,85*,-8
SMILES,STAT1 blocker,STAT3 inh,PPC-1+TRAIL kill,C8 TRAIL sens,Platelet DG rel
Cc1ccn2c(c1)nc(=S)n2C(=O)c1ccccc1,-202,-11,82*,89*,14
COC(=O)Nc1sccc1C(=O)Nc1sccc1C(=O)OC,-5,16,-10,-8,-2
CCC(=O)Nc1cccc(-c2nc3ccccc3o2)c1,-10,8,-2,21,8
N/C(Cc1ccc(Cl)c(Cl)c1)=N\OC(=O)c1cccs1,7,10,19,64*,2
COc1ccccc1/C=N/Nc1nncc2ccccc12,-55,3,13,19,28
Cc1cccc(Cn2nnc3c2C(=O)c2ccccc2C3=O)c1,-3,5,33,51*,-7
O=C(O)c1ccc2nc(CO)[nH]c2c1,1,11,-7,-15,-2
CC(=O)c1c(C)[nH]c(C(=O)Nc2cc(C)cc(C)c2)c1C,-4,22,-6,-7,-6
Cc1ccc(Oc2nc3ccccn3c(=O)c2/C=C(\C#N)C(=O)NC2CCS(=O)(=O)C2)c(C)c1 (centres undefined),.,.,.,12,51*
CCCCCCCCn1ccc(=N)cc1,.,.,31,30,16
